hgDAF-12 ag – hgDAF-12 agonism, primary luciferase screen; HEK293 GAL4-hgDAF12 UAS-luciferase reporter, agonist luminescence; normalized to butyrate control; activation, % at 6.8 µM; 370,000 compounds, 1.8% hits; AID 687014;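 active = activation above a cutoff set at the mean of all screened compounds plus 3 SD, cut at about 10% in these data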;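 also: 0% = DMSO wells and 100% = sodium butyrate wells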
DAX1 inh-1 – inhibitors of DAX1 repression of SF-1 activated StAR promoter. HEK293T StAR-luciferase reporter, SF-1/DAX-1 repression relief. inhibition, % at 6.8 µM. 370,000 compounds, 1.1% hits;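 active = inhibition above the mean over all tested compounds plus 3 SD, cut at about 3.6% in these data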;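 also: 0% = DAX-1 cells with DMSO and 100% = cells lacking DAX-1 with DMSO; higher inhibition means more luminescence from relief of DAX-1 repression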
ssDAF12 agonist – S. stercoralis DAF-12 activation, primary screen; HEK293 ssDAF-12/GRIP1 lit1-tk-luc reporter, luminescence; % of 3 µM dafachronic acid response; AID 652126; 370,000 compounds, 1% hits; activation, % at 6.8 µM;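 active = activation above the mean over all tested compounds plus 3 SD, cut at about 0.9% in these data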;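 also: 0% = DMSO-only wells and 100% = 3 µM delta7-dafachronic acid wells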
hcDAF12 agonist – H. contortus DAF-12 activation, primary screen | AID 652067 | activation, % at 6.8 µM | 370,000 compounds, 1.4% hits | HEK293 hcDAF-12 lit1-tk-luc reporter, luminescence; 0% DMSO, 100% Δ7-dafachronic acid;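 active = activation above the mean of all tested compounds plus 3 SD, cut at about 5.5% in these data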;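 also: 100% = response to 3 µM Δ7-dafachronic acid high control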
DAX1 inh-2 – inhibits human nuclear receptor DAX1 | HEK293 Gal4-DAX1 luciferase reporter, luminescence | 340,000 compounds, 0.99% hits | inhibition, % at 6.75 µM | AID 504766 | P51843;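 active = inhibition above the mean over all tested compounds plus 3 SD, cut at about 4.2% in these data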;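 also: 0% = DAX1-transfected cells with DMSO and 100% = empty-vector control cells with DMSO; inhibition shows as a rise in luminescence from relieved DAX1 repression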
Target sequence (P51843 207-470 limits assumed): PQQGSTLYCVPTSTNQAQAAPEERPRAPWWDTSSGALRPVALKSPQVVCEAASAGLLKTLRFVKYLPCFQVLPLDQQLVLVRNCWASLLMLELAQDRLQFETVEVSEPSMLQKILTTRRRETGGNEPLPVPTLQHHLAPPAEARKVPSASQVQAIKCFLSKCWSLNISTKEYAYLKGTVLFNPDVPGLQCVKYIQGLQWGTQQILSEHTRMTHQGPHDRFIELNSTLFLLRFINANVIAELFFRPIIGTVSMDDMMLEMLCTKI
SMARCA2 activ – SMARCA2 function activation, primary screen; 370,000 compounds, 1% hits; activation, % at 9.1 µM; MG213 cells, MMTV-luciferase reporter, dexamethasone, overnight; in the data active = activation above about 7.8%;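 also: 0% = vehicle wells and 100% = reference activator wells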
* hit, by the source's call. Sampled rows, rich in hits. Any-hit rate of the full collection: about 4.8%.

`COc1ccc(CCNC(=O)COc2ccc3c(C)cc(=O)oc3c2)cc1` gave hgDAF-12 ag 3.9, DAX1 inh-1 -0.3, ssDAF12 agonist -0.7, hcDAF12 agonist 1.3, DAX1 inh-2 -1.1 and SMARCA2 activ 2.6.
For COc1ccccc1Cc1c(-c2ccccc2)nc2ccc(Br)cn12 the results were hgDAF-12 ag 7.7, DAX1 inh-1 2.9, ssDAF12 agonist 0.1, hcDAF12 agonist 5.5 and SMARCA2 activ -0.4.
Screening COc1ccc(-c2cc(-c3c(O)c(OC)c4occc4c3OC)[nH]n2)cc1 returned hgDAF-12 ag 0.4, DAX1 inh-1 0.2, ssDAF12 agonist -1.4, hcDAF12 agonist 1.1, DAX1 inh-2 -0.7 and SMARCA2 activ -2.9.
Cc1ccc(C(=O)Nc2ccc(Nc3ccccc3)cc2)c(Cl)c1 was read as hgDAF-12 ag 1.1, DAX1 inh-1 -0.1, ssDAF12 agonist 2.0*, hcDAF12 agonist -2.0, DAX1 inh-2 -1.3 and SMARCA2 activ 0.9.
`Cc1cc(N2CCN(C(=O)c3ccco3)CC2)n2ncnc2n1` gave hgDAF-12 ag 0.6, DAX1 inh-1 0.1, ssDAF12 agonist -0.6, hcDAF12 agonist -2.2, DAX1 inh-2 2.0 and SMARCA2 activ 0.3.
`FC(F)(F)c1cc(Oc2ccccc2)nc(-c2ccccn2)n1` gave hgDAF-12 ag 1.2, DAX1 inh-1 -0.9, ssDAF12 agonist -2.0, hcDAF12 agonist -1.7, DAX1 inh-2 -0.1 and SMARCA2 activ 0.3.
O=C(Nc1ccc2[nH]ccc2c1)c1cc(-c2ccc(Cl)cc2)nc2ccccc12 was read as hgDAF-12 ag 5.7, DAX1 inh-1 0.1, ssDAF12 agonist 0.8, hcDAF12 agonist 6.2* and SMARCA2 activ -4.9.
`COc1ccc(Cl)cc1N1C(=O)C2CCCN2C1c1ccc(F)cc1` (configuration not stated) gave hgDAF-12 ag 4.3, DAX1 inh-1 -0.2, ssDAF12 agonist -1.3, hcDAF12 agonist 0.7, DAX1 inh-2 4.5* and SMARCA2 activ 2.4.
For O=C(Nc1ccccc1[N+](=O)[O-])NC1CCCCN(Cc2cccc(Cl)c2)C1=O (configuration not stated) the results were hgDAF-12 ag 0.2, DAX1 inh-1 0.1, ssDAF12 agonist -1.7, hcDAF12 agonist 0.3 and SMARCA2 activ -4.1.
`CN(C)C(=O)C12CCC(C)(C(=O)C1Br)C2(C)C` (configuration not stated) gave hgDAF-12 ag 0.5, DAX1 inh-1 -0.5, ssDAF12 agonist 1.0*, hcDAF12 agonist 0.3, DAX1 inh-2 -0.8 and SMARCA2 activ -1.9.
O=C(O)C(O)Cc1c[nH]c2ccccc12 (configuration not stated) was read as hgDAF-12 ag 5.1, DAX1 inh-1 0.2, ssDAF12 agonist 0.2, hcDAF12 agonist 4.2, DAX1 inh-2 4.7* and SMARCA2 activ 0.0.
C=CCn1c(SCC(=O)NCCc2ccccc2)nc2c([nH]c3ccccc32)c1=O was read as hgDAF-12 ag 1.6, DAX1 inh-1 -1.6, ssDAF12 agonist 1.0*, hcDAF12 agonist 4.8, DAX1 inh-2 0.5 and SMARCA2 activ -0.1.
NC(=O)COC(=O)c1cccc(S(=O)(=O)N2CCCc3ccccc32)c1 was read as hgDAF-12 ag -0.6, DAX1 inh-1 0.1, ssDAF12 agonist -2.0, hcDAF12 agonist -0.3, DAX1 inh-2 -1.3 and SMARCA2 activ -1.8.
CC1CCN(CCCNC(=O)C2CC(=O)N(CCc3ccccc3)C2)CC1 (configuration not stated) was read as hgDAF-12 ag -0.9, DAX1 inh-1 1.2, ssDAF12 agonist -1.1, hcDAF12 agonist -0.7, DAX1 inh-2 0.3 and SMARCA2 activ -2.5.
`Clc1ccccc1/C=C/c1nc(-c2cccnc2)no1` gave hgDAF-12 ag 8.6, DAX1 inh-1 2.8, ssDAF12 agonist 0.8, hcDAF12 agonist 4.6, DAX1 inh-2 2.7 and SMARCA2 activ 1.8.
For O=C(NN=Cc1c[nH]c2ccccc12)NN=Cc1c[nH]c2ccccc12 the results were hgDAF-12 ag -1.8, DAX1 inh-1 -0.5, ssDAF12 agonist 0.6, hcDAF12 agonist 1.9, DAX1 inh-2 -0.5 and SMARCA2 activ 1.2.
Screening O=[N+]([O-])c1cccc(S(=O)(=O)Nc2cccc(-c3ccc(N4CCOCC4)nn3)c2)c1 returned hgDAF-12 ag 3.2, DAX1 inh-1 4.4*, ssDAF12 agonist -0.2, hcDAF12 agonist 0.1, DAX1 inh-2 -0.7 and SMARCA2 activ 1.0.
